Source: PubChem (NMMLSC)
Rab7 wt modul: modulators of GTP binding to dog Rab7 wildtype GTPase; GST-Rab7 beads, fluorescent GTP binding, flow cytometry; actives lie on both sides; untreated = 100%, excess cold GTP = 0%; hit rate 0.055% among 190,000; GTP binding activity (percent of control), % at 10 µM;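 active = fluorescent GTP binding to Rab7 beads changed by at least 20 points from the 100% baseline, either direction, mostly lower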;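 also: median green fluorescence of bound Bodipy-FL-GTP per Rab7 bead population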
Rab2 wt GTP: changes GTP binding to wildtype dog Rab2A, up or down; hit rate 0.19% among 190,000; P61105; GTP binding activity, % at 10 µM; GST-Rab2 wt beads, Bodipy-GTP binding, flow cytometry; AID 760;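 active = GTP binding activity at least 20 points away from 100%, either lowered or raised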;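 also: 0% = beads with excess unlabeled GTP and 100% = no-compound control corrected for plate trend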
HRas wt GTP: modulators of GTP binding to human HRas wildtype | P01112 | GST-Ras wt beads, Bodipy-FL-GTP binding, flow cytometry; actives lie on both sides | GTP binding activity, % at 10 µM | hit rate 0.14% among 190,000 | AID 759;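 active = GTP binding activity at least 20% away from the 100% baseline, either lowered as inhibitor or raised as activator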;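 also: 0% = unlabeled GTP competition control and 100% = no-compound control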
Target sequence (P01112 whole entry, looked up): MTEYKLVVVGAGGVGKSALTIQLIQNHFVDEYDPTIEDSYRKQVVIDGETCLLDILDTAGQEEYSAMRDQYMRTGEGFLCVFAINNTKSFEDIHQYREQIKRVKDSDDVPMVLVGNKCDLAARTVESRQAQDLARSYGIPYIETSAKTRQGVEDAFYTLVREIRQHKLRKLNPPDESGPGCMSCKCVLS
Rac1 wt modul: modulators of human Rac1 wildtype GTP binding; P63000; GST-Rac1 beads, fluorescent GTP binding, flow cytometry; actives lie on both sides; 0 = cold GTP competed, 100 = untreated; GTP binding activity (% of control), % at 10 µM; hit rate 0.27% among 190,000; AID 757;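 active = GTP binding activity at least 20 points away from the 100% control level, either lower or higher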
Rac1 mut GTP: human Rac1 activated mutant GTP binding change. P63000. GST-Rac1 activated beads, fluorescent GTP binding, flow cytometry; actives lie on both sides; 100% means binding = to untreated wells. percent activity (GTP binding), % at 10 µM. hit rate 0.11% among 190,000;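 active = GTP binding at least 20 percentage points away from the 100% baseline, in either direction, so actives lie on both sides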
Cdc42 wt: modulators (inhibitors or activators) of GTP binding to human Cdc42 wildtype | P60953 | hit rate 0.2% among 190,000 | percent activity (GTP binding), % at 10 µM | AID 761 | GST-Cdc42 beads, Bodipy-GTP binding, flow cytometry; actives lie on both sides;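 active = percent activity GTP binding at least 20 points away from the 100% baseline, either down as inhibitor or up as activator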;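 also: median bead fluorescence of bound Bodipy-FL-GTP at 100 nM; 0% = excess unlabeled GTP control and 100% = no compound control; below 100% means less GTP binding so inhibitor and above means activator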
Target sequence (P60953 whole entry, looked up): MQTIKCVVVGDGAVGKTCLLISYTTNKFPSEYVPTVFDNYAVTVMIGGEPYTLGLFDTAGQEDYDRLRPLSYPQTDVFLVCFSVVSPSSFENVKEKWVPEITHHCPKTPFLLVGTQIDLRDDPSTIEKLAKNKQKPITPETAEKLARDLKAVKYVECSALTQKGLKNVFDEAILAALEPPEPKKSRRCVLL
An asterisk follows results filed as active; ? = inconclusive; [ ] = dose if it differs, or a comment. This is a sample that favours compounds with a hit; in the whole collection about 0.38% have one here.

SMILES | Rab7 wt modul | Rab2 wt GTP | HRas wt GTP | Rac1 wt modul | Rac1 mut GTP | Cdc42 wt
Cc1ccc(Sc2c(C)nn(C(=O)C3CC3)c2C)cc1 | 90 | 81 | 84 | 78* | 79* | 82
CC(C)(C)c1ccc(OCCNC(=O)Cc2ccc(F)cc2)cc1 | 99 | 100 | 102 | 101 | 101 | 102
Cc1ccccc1-n1c(SCc2c(C)noc2C)nnc1-c1cccnc1 | 111 | 115 | 110 | 132*[activator] | 110 | 118
Cc1cc(C)n2nc(C(=O)N3CCCC(CNS(=O)(=O)c4cccs4)C3)cc2n1 (centres undefined) | 22* | 33* | 35* | 28* | 31* | 34*
C=CCNC(=O)c1cc2c(=O)n3cc(C)ccc3nc2nc1NCC1CCCO1 (centres undefined) | 65* | 78* | 69* | 82 | 82 | 89
Cc1ccc(NC(=O)Nc2ccnc(-c3cccnc3)n2)cc1 | 87 | 64* | 67* | 83 | 86 | 65*
Cc1cc(C)n(C(=O)CNC(=O)c2ccc3c(c2)OCCO3)n1 | 20* | 32* | 38* | 29* | 33* | 34*
Nc1[nH]n2c(=O)cc(-c3ccccc3)nc2c1N=Nc1ccc2c(c1)OCO2 | 94 | 88 | 90 | 86 | 89 | 88
O=C(CSc1nnc(-c2cccs2)o1)c1cccs1 | 97 | 96 | 98 | 96 | 95 | 97
O=C(O)c1cn(CCOc2ccccc2Cl)c2ccccc12 | 113 | 119 | 113 | 121*[activator] | 115 | 117
Cc1cc(=O)[nH]c2c(N=Nc3ccc(O)cc3)c(N)nn12 | 84 | 64* | 63* | 56* | 79* | 60*
C=CCSc1nc(N)c(C#N)c(-c2ccc(C)cc2)c1C#N | 94 | 87 | 85 | 78* | 86 | 78*
Cc1cccc(-n2nc(CC#N)c(C#N)c2N)c1 | 90 | 78* | 82 | 82 | 91 | 82
COc1ccc2nc(SCC(=O)Nc3ccc4c(c3)OCCO4)[nH]c2c1 | 100 | 98 | 101 | 101 | 99 | 101
Cc1ccccc1Nc1nc(NCc2ccco2)c2ccccc2n1 | 99 | 101 | 102 | 100 | 98 | 100
O=C(Nc1cc(S(=O)(=O)Nc2ccccc2Cl)ccc1O)c1sc2cc(Cl)ccc2c1Cl | 94 | 85 | 87 | 83 | 78* | 80
Fc1cccc(Nc2ncnc3[nH]ncc23)c1 | 104 | 88 | 87 | 79* | 91 | 88
COc1ccc(CCn2c(C)nc3c(c(=O)c4ccccc4n3C)c2=O)cc1 | 99 | 96 | 98 | 96 | 99 | 103
COCCCNC(=O)CCCCCNS(=O)(=O)c1ccc(Br)cc1 | 102 | 98 | 99 | 99 | 97 | 95
O=C(c1ccco1)N1N=C2CCCCCC2C1(O)C(F)(F)F (centres undefined) | 100 | 97 | 94 | 99 | 94 | 99
Cc1ccsc1C(=O)N1CCC(N2CCC(C(=O)NCC3CCCO3)CC2)CC1 (centres undefined) | 95 | 97 | 95 | 100 | 99 | 98
O=C(CN1C(=O)S/C(=C/c2ccncc2)C1=O)N1CCOCC1 | 98 | 95 | 97 | 103 | 100 | 99
COCCCNC(=S)N1CCN(c2ccccc2)CC1 | 104 | 99 | 96 | 97 | 95 | 96
Cc1ccc(NC(=O)COC(=O)c2ccc([N+](=O)[O-])o2)cc1S(=O)(=O)N1CCCCCC1 | 98 | 96 | 96 | 100 | 96 | 99
COc1ccc(-n2cc(-c3ccccc3)c3c(=O)[nH]cnc32)cc1 | 104 | 106 | 108 | 121*[activator] | 104 | 110
SMILES | Rab7 wt modul | Rab2 wt GTP | HRas wt GTP | Rac1 wt modul | Rac1 mut GTP | Cdc42 wt
Nc1c(S(=O)(=O)c2cccc(Cl)c2)c2nc3ccccc3nc2n1/N=C/c1ccc(O)c(O)c1 | ? | 76* | 63* | 79* | 80 | 63*
N#C/C(=C/c1ccc(-c2cc(C(=O)O)cc(C(=O)O)c2)o1)c1nc2ccccc2s1 | 86 | 67* | 75* | 70* | 77* | 71*
COC(=O)c1cc2nc(-c3ccc(OC)c(OC)c3)cc(C(F)(F)F)n2n1 | 101 | 99 | 99 | 100 | 100 | 98
Cc1nc(NCc2ccccn2)c2ccccc2n1 | 93 | 97 | 99 | 100 | 98 | 97
O=C(COc1ccccc1[N+](=O)[O-])NCCC1=CCCCC1 | 102 | 99 | 97 | 99 | 95 | 96
Cn1c(=O)n(Cc2ccc(F)cc2)c(=O)c2c1nc1n2CCN1Cc1ccco1 | 92 | 77* | 81 | 75* | 89 | 80
CN1CCN(C(=O)C23CC4CC(C2)CC(c2ccccc2)(C4)C3)CC1 | 104 | 101 | 99 | 98 | 99 | 98
O=Nc1c(O)[nH]c2ccc(F)cc12 | 102 | 96 | 96 | 100 | 93 | 94
CCc1nnc(NS(=O)(=O)c2ccc(Nc3ccc4nonc4c3[N+](=O)[O-])cc2)s1 | 87 | 76* | 77* | 77* | 83 | 81
S=C(NCCc1ccccc1)NC1CC1 | 99 | 105 | 104 | 123*[activator] | 104 | 117
CS(=O)(=O)Nc1ccc(Br)cc1C(=O)c1ccccc1 | 102 | 97 | 99 | 103 | 99 | 69*
COc1ccc(C2C(C(C)=O)=C(O)C(=O)N2c2nccs2)c(OC)c1 (centres undefined) | 97 | 95 | 95 | 97 | 96 | 96
COc1cc(/C=N/NC(=O)Nc2cccc3nsnc23)cc(OC)c1OC | 80 | 59* | 58* | 76* | 75* | 56*
CC1(C)Cc2c(sc3c2C2=NCCN2C=N3)CS1 | 104 | 107 | 106 | 123*[activator] | 104 | 113
COc1ccc(N(C)C2=NS(=O)(=O)c3ccccc32)cc1 | 98 | 99 | 100 | 104 | 97 | 101
CCn1c2ccccc2c2nnc(SCC(=O)NCCOC)nc21 | 100 | 35* | 101 | 105 | 99 | 97
O=C(O)C1CSC(CCc2ccccc2)N1 (centres undefined) | 111 | 110 | 109 | 123*[activator] | 112 | 114
COc1cc(/C=C2/SC(=S)NC2=O)ccc1OS(=O)(=O)c1ccc(C)cc1 | 96 | 96 | 97 | 96 | 98 | 98
O=[N+]([O-])c1cccc(-c2csc(N/N=C/c3cccc(O)c3)n2)c1 | 96 | 98 | 96 | 97 | 98 | 98
Cc1cc(C)cc(OCC(=O)Nc2nonc2NC(=O)COc2cc(C)cc(C)c2)c1 | 95 | 95 | 94 | 97 | 95 | 96
Clc1ccccc1N=C1NN=C(c2cccs2)CS1 | 103 | 96 | 97 | 97 | 97 | 97
